The labels stand for the following.
T1: UNK ZnF1-3 (human, UniProt Q9C0B0 31-174)
T1 sequence: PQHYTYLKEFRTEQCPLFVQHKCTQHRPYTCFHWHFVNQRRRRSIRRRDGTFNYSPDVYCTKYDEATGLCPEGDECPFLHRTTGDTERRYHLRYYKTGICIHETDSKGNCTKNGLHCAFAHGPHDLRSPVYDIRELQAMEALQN

B1: chr14:35505469:35505470:+_ENSMUSG00000041408_ENSMUST00000048263|mus_hu|motif|central (ssRNA)
RNA: GGGAGUUCUACAGUCCGACGAUCCUGUAUGGUAACAUUACAAACUGACAAGCAAGAUGGAUGUAAAACAGUGUAAUCUCGGGUCCGUCCAACUGUCCCUCUAAAACUGGUCCCACAACUUACACCCCCUUUCUUUGCCUGAUUCAACAGAGGAUUGAGCAUCA
B2: chr6:72561926:72561927:-_ENSMUSG00000056429_ENSMUST00000070524|mus_mus|motif|central (ssRNA)
RNA: GGGAGUUCUACAGUCCGACGAUCGUAAAUAAAACAUCACCAGAGGAGAGUGUCAUCAAAGUGCCGGUGCAAAACCUGAAGCGGUCCCAUCUCUGCCAGCCCAGACUUGCCACCAAACCCCAGAGGAGGUCACAGUCUUUUCAUCAACAGAGGAUUGAGCAUCA
B3: chr2:153237265:153237266:-_ENSMUSG00000061411_ENSMUST00000109784|mus_mus|mus_mus_mus_hu_False|1_8 (ssRNA)
RNA: GGGAGUUCUACAGUCCGACGAUCAAAAAAAAAAAAAAAAAAGUGUCCUUGUGCCCAAAGUCUCAGGUGCUUGGAGUGUGGCUAGAAACAGCUCUUUUGGAUCCCACCUCUUUCAAAAACAAAAUGUCCAACUGGUGAGGCAGGCAACAGAGGAUUGAGCAUCA
B4: 130210676_130211900_346_CDS_ENSG00000197958_ENST00000361436|human|control|control (ssRNA)
RNA: GGGAGUUCUACAGUCCGACGAUCAAAAGUGAUAUUCCCACUGUGUUUAAUGUUUUUCUGUUUCUUUCUGUCUCUUGGUGGUUCCUUGAGGGCUUUGAUGAUCAGGGCAGAGGCAGAAGGCACCACCUCAAUCUGGGCCUGUCUCAACAGAGGAUUGAGCAUCA
B5: chr2:153237265:153237266:-_ENSMUSG00000061411_ENSMUST00000109784|mus_mus|mus_mus_mus_hu_False|8_58 (ssRNA)
RNA: B3 RNA with U78C, G79A, A137G, G138A, C140G, A141C, G142A
B6: chr2:153237265:153237266:-_ENSMUSG00000061411_ENSMUST00000109784|mus_mus|mus_mus_mus_hu_False|8_78 (ssRNA)
RNA: B3 RNA with G66A, A137G, G138A, C140G, A141C, G142A
B7: chr8:80553714:80553715:+_ENSG00000104435_ENST00000220876|hu_mus|FALSE|FALSE (ssRNA)
RNA: GGGAGUUCUACAGUCCGACGAUCAGCCUCCAGCUUUUUCUGAAUCUCCUCCAGAGACAGGUCUUUCUUCUUUGGAGAAGCUAGAGUUCGUGGAGCUUCUGAGAUGGGAGAUGGUGGCUUCAAGAUCAGCUCAAAAGCCUGGCCCAACAGAGGAUUGAGCAUCA
B8: chr2:153237265:153237266:-_ENSMUSG00000061411_ENSMUST00000109784|mus_mus|mus_mus_mus_hu_False|8_28 (ssRNA)
RNA: B3 RNA with A115G, A137G, G138A, C140G, A141C, G142A
B9: 26295160_26295280_2512_CDS_ENSMUSG00000026924_ENSMUST00000091252|mouse|control|control (ssRNA)
RNA: GGGAGUUCUACAGUCCGACGAUCUCCCUUUUCUGGAUGAUGAACAACCUCUGAAGGUUUUGGUUUUACAGGAACAUAAAGUGCAGGGGCAGCAGGGGCUAGAAGGACAUUGCCACCAAAAUCUGGCAGCUCAUUUUGUGCCCACAACAGAGGAUUGAGCAUCA
B10: 1003750_1005305_5821_CDS_ENSG00000060237_ENST00000535572|human|control|control (ssRNA)
RNA: GGGAGUUCUACAGUCCGACGAUCAUGAACAGACUUUGCAUCUUCUGACUUAUUUUUACCCUCUUUCUGGGCACCGUCUGCUGCAACAGAAACCUGAAAUCGUCCCAUCUUAAAAACACCAGCUCCUGAACUAGUUGCUAGGACCAACAGAGGAUUGAGCAUCA
B11: 9430860_9430980_9933_3pUTR_ENSMUSG00000040209_ENSMUST00000041124|mouse|control|control (ssRNA)
RNA: GGGAGUUCUACAGUCCGACGAUCUUUAAAAAGAACCAACUACUAUUUGACUCUAACCCAAUCCUUCAGUAUCUGGUAUGCGCUUUGUUUUUUCCCUUGCUAACACUAGGCCCUUUCUGUGCACUGCCAGCCAAGCACAGGCAGCAACAGAGGAUUGAGCAUCA
B12: 93812015_93812135_631_5pUTR_ENSG00000117505_ENST00000370272|human|control|control (ssRNA)
RNA: GGGAGUUCUACAGUCCGACGAUCGAUUUCUCAAAAAGUCGCCCUCGGAGAGUGAUCCCGGGGGGUGCUUUGCGAAGAGGGUGCAGAAAAUGAACGGAGGAGCAGCUGGCUUGAGGGCUGGGAACACUCGCGUGUGUGAGAGAUCAACAGAGGAUUGAGCAUCA
B13: chr5:128448638:128448639:+_ENSG00000066583_ENST00000173527|hu_mus|hu_hu_hu_mus_False|28_28 (ssRNA)
RNA: GGGAGUUCUACAGUCCGACGAUCGGCACUCGCCUUAAUUAGGUUCUGAAUUUCCUUGAACUUCGGGUGGUCUUUGUCAGCCACCAGCUGUAGGAGGACAGCCUCACUCGUGGUCACGAUGAUCCCAGUGCGGGCAAGACGCUCCAACAGAGGAUUGAGCAUCA
B14: chr4:117881997:117881998:-_ENSMUSG00000033295_ENSMUST00000150096|mus_hu|FALSE|FALSE (ssRNA)
RNA: GGGAGUUCUACAGUCCGACGAUCCAGAAGUCAUACAAAAUAAGGAUCCAAAGUGAACUCAAGAAAAAAAAAAACAAAACAAAAUAAACCCCAACCCCUACAGUGGCCCAUUCUGCAGAUACGGAUUCGCGAAAGGAAAAAUCACAACAGAGGAUUGAGCAUCA
B15: chr10:60895279:60895280:-_ENSMUSG00000020091_ENSMUST00000020288|mus_mus|FALSE|FALSE (ssRNA)
RNA: GGGAGUUCUACAGUCCGACGAUCACUGGAAGAUGUUUUGUUAAAAAAGUUGUAGUUCAAAAUUGUACUGAAAACUUAUCUAAAAAUAGGUCUGUAGUCAUCUUAAAAAUAAAAGGUCUCUCCUCUGAUAAGGAGAGACUGAUACAACAGAGGAUUGAGCAUCA
B16: chr4:103718443:103718444:-_ENSG00000109332_ENST00000394803|perfect_dup|FALSE|FALSE (ssRNA)
RNA: GGGAGUUCUACAGUCCGACGAUCAAAGCUGGAAGAACUUAAGUCUUCUCAGAUGAGCAUGUGAAUGAAUGGAGGGAGGUAAACAAAAAAUAAAAUUAAAAAAGAUGAGGUCUGAUAGGGGAGCAGCCGGAUAAGAAAAUCAAACAACAGAGGAUUGAGCAUCA
B17: chr15:12740188:12740189:-_ENSMUSG00000022195_ENSMUST00000057256|mus_hu|FALSE|FALSE (ssRNA)
RNA: GGGAGUUCUACAGUCCGACGAUCAUAAAUGAAGUAUGAAUGAAUCUCAUACAGCUCAACAGACCUGGGGGAAAAGUGAAGACAAACAAACAAACAAACAAAAAAAAAAACAAAACCCUAAAAAAUACUUAAGGAAGACAGAUACAACAGAGGAUUGAGCAUCA
B18: chr6:48548902:48548903:+_ENSMUSG00000052751_ENSMUST00000163452|mus_mus|FALSE|FALSE (ssRNA)
RNA: GGGAGUUCUACAGUCCGACGAUCAAGGAACAAAACAAGACCCAGUAGGCAGAAGUCAUAGGAAAGCAGAAUCCAAUCACUAUAAGUAAGAAAUGUCUAACAAUUAGACUCGCCCUACGAUAGAAGUAGUGCCUUCUGGAGGUACAACAGAGGAUUGAGCAUCA
B19: 176792147_176792267_4022_3pUTR_ENSG00000144320_ENST00000272748|human|control|control (ssRNA)
RNA: GGGAGUUCUACAGUCCGACGAUCACAUGAUAGGGAGUAAAAGGCAGAGGCCAGCUUCAGAUGGGGAGUUUGGGAAGGCAUCUCUCUGAGGAGGCAAAAUUUAAGCUGAAAUCUGAGGCAGGAAAGGGCAUGGUCAGAGAACUGCAACAGAGGAUUGAGCAUCA
B20: chr9:15453159:15453160:+_ENSG00000164975_ENST00000490969|hu_hu|FALSE|FALSE (ssRNA)
RNA: GGGAGUUCUACAGUCCGACGAUCAUGAUGCACAAGCCUUAUGUCAGUAAUGACAAUGACAUGUUCACAGUCUCCCUGAUGACAGUAUAAGUAAGGAAAACCCAGUUUAAUACACAAGUCAUUGAAGGUGAAAUCUUCCAUUCUCAACAGAGGAUUGAGCAUCA
B21: chr2:47635579:47635580:+_ENSG00000095002_ENST00000543555|hu_hu|motif|central (ssRNA)
RNA: GGGAGUUCUACAGUCCGACGAUCACUCUAUACUGACGAACCAGAAGAAGAUCUUUUACAAAAGAUUCAAAAUUCAUUUUACGGAGCACAACACUCUGCAGAUUCUUUGCUCCUGCCGGCCCCAUGUACUUGAUCACCCCCUGGCAACAGAGGAUUGAGCAUCA

Where a chain is given by its changes, count along the chain named. Over roughly 24,000 sequences, “enrichment r” has its median near 0.99; the highest 2% begin near 3.7. Many of the other results were omitted from the sample, so the highest values are more common in it than they were.

This assay deals with T1, UNK ZnF1-3. The assay can be described thus: nsRBNS (natural sequence RNA bind-n-seq); RBNS binding buffer (assumed for nsRBNS): 25 mM Tris pH 7.5, 150 mM KCl, 3 mM MgCl2, 0.01% Triton X-100, 500 ug/ml BSA, 20 U/ml SUPERase-In, 4 C; UNK is unkempt and MSI1 is Musashi-1; names of the RNAs are library labels; protein concentration not given here; high values mean tight binding.
Regarding B1, the binding signal amounted to 1.1 enrichment R. The molecule B2 registered a binding signal of 3.38 enrichment R.

As for B3, the binding signal came to 4.46 enrichment R. As for B4, the binding signal is 0.682 enrichment R.

B5 yielded a binding signal of 3.36 enrichment R. In the case of B6 it was 4.8 enrichment R. In the case of B7 it was 0.56 enrichment R; in that of B8, 3.73 enrichment R. With B9, the binding signal is 1.58 enrichment R. In the case of B10 it was 1.34 enrichment R; in that of B11, 0.957 enrichment R.

Take B12: the binding signal was found to be 1.73 enrichment R.

B13 yielded a binding signal of 0.734 enrichment R. B14 returned a binding signal of 7.45 enrichment R. B15 showed a binding signal of 0.617 enrichment R. As for B16, the binding signal was determined as 21.1 enrichment R.

In turn, B17 returned a binding signal of 6.86 enrichment R.

With B18, the binding signal was found to be 2.2 enrichment R. Regarding B19, the binding signal is 3.56 enrichment R. In the case of B20 it was 1.02 enrichment R; in that of B21, 1.41 enrichment R.
